Laboratory results taken from PubChem BioAssay (Tox21).
Where “and” joins values, the source holds several entries; their conditions need not be identical. Equal entries are not always repeated. Results filed as inconclusive are left out. Calls of active or inactive are those of the source. Unless noted, calls come from the whole dose curve; as a rule, active = well fitted curve in the direction sought with a large enough effect in the repeat runs; inconclusive = weak or mixed curves; inactive = no such curve, though single readings can be large; an effect the other way counts as inactive or inconclusive.

Experiments:
[1] = qHTS assay for small molecule agonists of the p53 signaling pathway (AID 651631; calls by dose curve; note: nearly all actives have a fitted effect of over 15% in size; note: potency is the fitted concentration of half-maximal effect)
Method in brief: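 Stably transfected HCT-116 cells (beta-lactamase behind p53 response elements) get compounds after a 5 h settling period; 16 h later at 37 °C, FRET substrate is loaded and fluorescence read after 2 h.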

[2] = qHTS assay for small molecules that induce genotoxicity in human embryonic kidney cells expressing luciferase-tagged ATAD5 (AID 651632); note: nearly all actives have a fitted effect of over 15% in size; note: potency is the fitted concentration of half-maximal effect
Method in brief: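 HEK293T cells carrying a luciferase reporter tagged to ATAD5 were exposed to compound or DMSO vehicle for 16 hr at 37C, 5% CO2. Amplite was added, and after 30 min at room temperature luciferase activity was read as a marker of ATAD5 induction.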

[3] = qHTS assay for small molecule agonists of the p53 signaling pathway - cell viability (AID 651633; calls by dose curve;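 note: p53RE-bla HCT reporter cells with a stable beta-lactamase p53 reporter; series mostly up to about 83 µM; nearly all actives have a fitted effect of over 30% in size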)
Method in brief: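 Viability counter-read: CellTiter-Glo luminescence (30 min, room temperature) in the same p53RE-bla plates. These plates had been exposed to compounds for 16 h at 37 C.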

[4] = qHTS assay for small molecules that induce genotoxicity in human embryonic kidney cells expressing luciferase-tagged ATAD5 - cell viability (AID 651634; calls by dose curve; note: nearly all actives have a fitted effect of over 25% in size; note: potency is the fitted concentration of half-maximal effect)
Method in brief: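 HEK293T cells expressing luciferase-tagged ATAD5 were exposed to compound or DMSO for 15.5 hr at 37C, 5% CO2. Viability was then read as live-cell protease activity by CellTiter-Fluor fluorescence after 30 min at 37C.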

[5] = qHTS assay for small molecule disruptors of the mitochondrial membrane potential - cell viability (AID 720634; calls by dose curve;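 note: human HepG2 liver cancer cells; series mostly up to about 83 µM; nearly all actives have a fitted effect of over 20% in size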)
Method in brief: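 HepG2 cells seeded overnight at 37 C, then exposed to compound or DMSO for 1 hr at 37 C, 5% CO2. m-MPI dye added, then CellTiter-Glo for 30 min at room temperature; viability read as ATP luminescence.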

[6] = qHTS assay for small molecule disruptors of the mitochondrial membrane potential (AID 720635); note: potency is the fitted concentration of half-maximal effect
Method in brief: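 Mitochondrial membrane potential tracked with Mito-MPS dye, red aggregates (ex 540/em 590 nm) against green monomers (ex 490/em 535 nm). Compound treatment 1 hr at 37C, dye 30 min in HepG2.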

[7] = qHTS assay to test for compound auto fluorescence at 590 nm (red) in HepG2 cells (AID 720674)
Method in brief: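 1 hr compound incubation on HepG2 cells, 37 C, 5% CO2; plate read ex 540 nm / em 590 nm; intensities reported as Rose Bengal sodium equivalents.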

[8] = qHTS assay to test for compound auto fluorescence at 535 nm (green) in HepG2 cells (AID 720675)
[9] = qHTS assay to test for compound auto fluorescence at 460 nm (blue) in HEK293 cells (AID 720678)
Method in brief: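 Auto fluorescence in the blue band was quantified as triamterene equivalency. HEK293 cells were seeded at 2,000/well, dosed after a 4-5 hr attachment, and kept overnight at 37C before the 405/460 nm reading.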

[10] = qHTS assay to test for compound auto fluorescence at 590 nm (red) in HEK293 cells (AID 720679)
Method in brief: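 Autofluorescence equivalency to Rose Bengal sodium, 540/590nm, in HEK293 cells exposed overnight to 23 nL compound per well.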

[11] = qHTS assay to test for compound auto fluorescence at 535 nm (green) in HEK293 cells (AID 720680)
[12] = qHTS assay to test for compound auto fluorescence at 460 nm (blue) in HEK293 cell free culture (AID 720681)
Method in brief: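 Blue fluorescence (Ex 405/Em 460 nm, triamterene-equivalent) was read immediately after pin transfer of compound or DMSO into medium (DMEM, 10% FBS) without cells.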

[13] = qHTS assay to test for compound auto fluorescence at 535 nm (green) in HEK293 cell free culture (AID 720682)
Method in brief: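 Using fluorescein as calibrant, autofluorescence was quantified at 485/535 nm in cell-free DMEM containing 10% FBS after pintool addition of compound or vehicle.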

[14] = qHTS assay to test for compound auto fluorescence at 590 nm (red) in HEK293 cell free culture (AID 720683)
Method in brief: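 Red-channel autofluorescence of compounds in culture medium (DMEM, 10% FBS), no cells, measured at 540/590 nm. Rose Bengal sodium is the reference fluorophore for equivalence.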

[15] = qHTS assay to test for compound auto fluorescence at 590 nm (red) in HepG2 cell free culture (AID 720684)
Method in brief: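 Plate contents were MEM with 10% FBS plus test compound or DMSO, no cells. Fluorescence was recorded with 540 nm excitation and 590 nm emission.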

[16] = qHTS assay to test for compound auto fluorescence at 460 nm (blue) in HepG2 cell free culture (AID 720685)
Method in brief: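 Compound (23 nL) or DMSO pinned into cell-free MEM with 10% FBS; blue fluorescence read at 405/460 nm excitation/emission, expressed as auto-fluorescence equivalency to triamterene.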

[17] = qHTS assay to test for compound auto fluorescence at 535 nm (green) in HepG2 cell free culture (AID 720686)
[18] = qHTS assay to test for compound auto fluorescence at 460 nm (blue) in HepG2 cells (AID 720687)
Method in brief: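 Blue-channel autofluorescence (Ex/Em 405/460 nm, triamterene-equivalent) was measured after 1 hr compound exposure at 37 C, 5% CO2. Cells were HepG2, plated overnight at 37 C in MEM plus 10% FBS.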

[19] = molecular target: Glucocorticoid receptor (Homo sapiens) (UniProt P04150); assay: qHTS assay to identify small molecule agonists of the glucocorticoid receptor (GR) signaling pathway (AID 720691; active = well fitted activation curve with a large enough effect in the signal ratio in the repeat runs, not every such curve was filed as active; the % refers to the signal ratio)
Chain of Glucocorticoid receptor (Homo sapiens) (P04150 whole entry, looked up): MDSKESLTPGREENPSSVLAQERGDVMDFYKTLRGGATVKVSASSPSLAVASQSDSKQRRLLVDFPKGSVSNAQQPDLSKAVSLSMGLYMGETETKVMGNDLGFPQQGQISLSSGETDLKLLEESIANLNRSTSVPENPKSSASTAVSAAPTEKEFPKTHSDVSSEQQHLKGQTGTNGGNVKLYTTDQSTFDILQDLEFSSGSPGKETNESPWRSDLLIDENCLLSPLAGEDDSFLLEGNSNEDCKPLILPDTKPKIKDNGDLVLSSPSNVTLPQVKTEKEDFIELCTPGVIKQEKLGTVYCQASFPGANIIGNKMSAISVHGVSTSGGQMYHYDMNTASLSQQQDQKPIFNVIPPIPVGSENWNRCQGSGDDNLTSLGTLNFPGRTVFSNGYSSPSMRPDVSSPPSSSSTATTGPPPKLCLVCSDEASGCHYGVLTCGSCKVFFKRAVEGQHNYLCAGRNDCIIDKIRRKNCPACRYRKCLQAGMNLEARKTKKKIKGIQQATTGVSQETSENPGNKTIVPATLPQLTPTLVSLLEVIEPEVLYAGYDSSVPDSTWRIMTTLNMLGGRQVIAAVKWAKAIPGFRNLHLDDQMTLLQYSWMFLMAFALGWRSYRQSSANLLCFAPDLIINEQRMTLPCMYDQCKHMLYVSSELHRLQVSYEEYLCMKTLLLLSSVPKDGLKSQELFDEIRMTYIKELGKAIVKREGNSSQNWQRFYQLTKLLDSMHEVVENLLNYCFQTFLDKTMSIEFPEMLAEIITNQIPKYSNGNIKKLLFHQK
Method in brief: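 GR-bla HeLa cells (beta-lactamase reporter under glucocorticoid response element) were plated 4 h at 37 C/5% CO2, given compounds in DMSO, and incubated 18 h at 37 C. LiveBLAzer B/G FRET substrate was added for 2 h at room temperature, then fluorescence intensity read.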

[20] = molecular target: Glucocorticoid receptor (Homo sapiens) (UniProt P04150); assay: qHTS assay to identify small molecule antagonists of the glucocorticoid receptor (GR) signaling pathway (AID 720692; active = well fitted inhibition curve with a large enough effect in the signal ratio in the repeat runs, not every such curve was filed as active; the % refers to the signal ratio)
Method in brief: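 GR-bla HeLa cells (beta-lactamase reporter under glucocorticoid response element) were pre-plated 4 h at 37 C, treated with compounds plus 5 nM dexamethasone (final) for 18 h, then read by LiveBLAzer B/G FRET fluorescence after 2 h.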

Measured: Potency

CN1C(=O)CC(C)(c2ccccc2)C1=O (centres undefined)
inactive: all assays above

CCN(CC)CCNC(=O)c1ccc(NC(C)=O)cc1
not listed: [10]
inactive: all other assays above

CCC(C(=O)OCCN(CC)CC)c1ccccc1 (centres undefined)
inactive: all assays above

CC(COc1ccc(C(C)(C)C)cc1)OS(=O)OCCCl (centres undefined)
not listed: [11] | [16] | [19] | [20]
inactive: all other assays above

CCCOC(=O)c1ccc(C(=O)OCCC)nc1
not listed: [11]
inactive: all other assays above

CCOC(=O)[C@@H](C)Oc1ccc(Oc2nc3ccc(Cl)cc3o2)cc1
not listed: [11] | [20]
inactive: all other assays above

CCC(=O)OC/C=C/c1ccccc1
inactive: all assays above

CCOC(=O)/C=C/C(=O)O
not listed: [19] | [20]
inactive: all other assays above

CCCOC(=O)c1ccc(N)cc1
not listed: [20]
inactive: all other assays above

COC(=O)Nc1nc2ccc(C(=O)c3cccs3)cc2[nH]1
active: [1] 133 nM | [2] 2.37 µM | [4] 133 nM | [6] 2370 nM
not listed: [19] | [20]
inactive: all other assays above

O=C(CCCCCCC(=O)Nc1ccccc1)NO
active: [1] 750 nM and 668 nM | [2] 2.11 µM and 1.68 µM
not listed: [19] | [20]
inactive: all other assays above

C[Si](NC1CCCCC1)(NC1CCCCC1)NC1CCCCC1
not listed: [10]
inactive: all other assays above

CC1(C)C2=CCCC(C)(C)[C@]23CC[C@H]1C3
inactive: all assays above
